The source of these data is PubChem BioAssay AID1456 (Vanderbilt High Throughput Screening Facility, 2008).

Out of some 190,000 compounds screened, about 4,100 (2.2%) were called active. This excerpt belongs to a sample that is enriched for actives. A number with no mark means an inactive call.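 Rule for the calls: active = thallium flux slope and its plate-corrected score both differing from the plate sample mean at a set confidence after two filtering rounds, in either direction; inactive = the rest.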

Sequence of Solute carrier family 12 member 5 (Homo sapiens) (Q9H2X9 whole entry, looked up): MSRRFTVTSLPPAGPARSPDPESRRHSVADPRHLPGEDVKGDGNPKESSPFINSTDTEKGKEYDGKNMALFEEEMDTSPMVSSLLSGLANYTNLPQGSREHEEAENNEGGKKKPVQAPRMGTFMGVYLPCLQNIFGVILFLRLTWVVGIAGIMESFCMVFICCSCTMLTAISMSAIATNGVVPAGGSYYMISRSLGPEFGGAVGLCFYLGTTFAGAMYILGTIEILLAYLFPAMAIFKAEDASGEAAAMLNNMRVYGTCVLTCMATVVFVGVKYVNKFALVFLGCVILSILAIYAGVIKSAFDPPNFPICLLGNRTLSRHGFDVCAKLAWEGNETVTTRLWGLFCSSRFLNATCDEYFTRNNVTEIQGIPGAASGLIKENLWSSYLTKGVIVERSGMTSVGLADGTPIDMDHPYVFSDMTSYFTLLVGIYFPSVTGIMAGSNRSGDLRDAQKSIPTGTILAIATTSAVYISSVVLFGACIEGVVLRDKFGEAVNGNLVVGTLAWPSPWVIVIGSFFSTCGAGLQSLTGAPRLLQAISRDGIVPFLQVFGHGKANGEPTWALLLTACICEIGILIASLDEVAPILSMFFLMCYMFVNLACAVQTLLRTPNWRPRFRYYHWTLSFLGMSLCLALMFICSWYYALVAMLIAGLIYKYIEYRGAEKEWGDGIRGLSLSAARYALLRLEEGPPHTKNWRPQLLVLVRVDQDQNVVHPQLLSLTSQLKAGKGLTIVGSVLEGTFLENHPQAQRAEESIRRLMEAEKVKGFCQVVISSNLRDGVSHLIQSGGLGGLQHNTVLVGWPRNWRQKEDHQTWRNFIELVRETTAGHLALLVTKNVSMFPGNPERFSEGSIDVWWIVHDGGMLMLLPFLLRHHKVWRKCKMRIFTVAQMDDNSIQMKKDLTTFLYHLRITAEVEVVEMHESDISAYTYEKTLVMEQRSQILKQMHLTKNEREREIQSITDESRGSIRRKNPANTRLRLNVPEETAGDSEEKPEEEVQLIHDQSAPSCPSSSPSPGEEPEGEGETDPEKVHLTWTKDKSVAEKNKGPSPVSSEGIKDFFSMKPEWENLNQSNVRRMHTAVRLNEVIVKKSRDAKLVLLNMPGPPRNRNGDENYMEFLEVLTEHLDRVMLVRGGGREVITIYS

This assay concerns the target Solute carrier family 12 member 5 (Homo sapiens) (UniProt Q9H2X9). Briefly: KCC2 cotransporter modulators, thallium flux, primary screen, cell-based, HEK293 KCC2, FluoZin-2 fluorescence, MLSMR (AID 1456).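 Note: slope of fluorescence scaled to starting intensity during 10 to 20 s after thallium.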 Conditions: KCC2 cells, thallium flux FluoZin-2 fluorescence; at 10 µM.
Regarding `CN(c1ccccc1)S(=O)(=O)c1ccc(Cl)c(C(=O)OCC(=O)NCc2ccco2)c1`, the B-score of Tl+ flux slope (higher = more flux/activation; lower = inhibition) was -3.28. Then `COc1ccc(C(=O)N/N=C(\C)CC(=O)Nc2ccc(Cl)cn2)cc1`, with -0.466. As to `CCCc1cc(-c2n[nH]c(=S)n2Cc2ccccc2)cs1`, the B-score of Tl+ flux slope (higher = more flux/activation; lower = inhibition) was 4.54 (active).

In the case of `O=[N+]([O-])c1ccc2c(c1)C(O)n1nc(-c3ccccc3)nc1S2` (stereo not drawn), the B-score of Tl+ flux slope (higher = more flux/activation; lower = inhibition) is 0.824. Then `O=C(NCc1ccco1)C1CCCN1S(=O)(=O)c1ccccc1C(F)(F)F` (stereo not drawn), with 0.797. To `C/C(=N/NC(=O)c1ccc(Br)o1)c1ccc(C)o1` belongs 2.02; to `COc1cccc(CNC(=O)c2n[nH]c3ccccc23)c1`, -0.482; to `COc1cc(NC(=O)c2ccc(CNc3c(N4CCCC4)c(=O)c3=O)cc2)cc(OC)c1OC`, 0.127. Then `Cc1cs/c(=N\N=C\c2ccc(O)cc2)n1Cc1ccco1`, with -4.66 (active); and `CCOC(=O)c1c(NC(=S)Nc2ccccc2C)sc2c1CCC2`, with -0.787.

As to `CC(C)(C)c1ccc(C(=O)NCC(=O)OCN2C(=O)c3ccccc3C2=O)cc1`, the B-score of Tl+ flux slope (higher = more flux/activation; lower = inhibition) is 2.84 (active).

`NC(=O)N/N=C\c1cccs1`: the B-score of Tl+ flux slope (higher = more flux/activation; lower = inhibition) was 0.148. To `CC(=O)N/C(=C\c1ccc(F)cc1)C(=O)NC(Cc1ccccc1)C(=O)O` (stereo not drawn) belongs 0.0184; to `O=C(Nc1nc2c(F)cc(F)cc2s1)C1COc2ccccc2O1` (stereo not drawn), 67.4 (active); to `Cc1ccc(C(=O)NC(=S)NCc2cccnc2)cc1`, 1.21. In the case of `O=C1CCCC(O)=C1N=Nc1ccc(S(=O)(=O)N2CCOCC2)cc1`, the B-score of Tl+ flux slope (higher = more flux/activation; lower = inhibition) is -0.62. To `CCOC(=O)N/N=C/c1cccnc1` belongs 0.0775; to `CCOC(=O)c1cn[nH]c1NC(=S)Nc1ccccc1`, 0.559. Then `O=C(N/N=C/c1ccc(Br)o1)c1cncc(Br)c1`, with 7.4 (active); and `CC(NC(=O)C(=O)Nc1nccs1)c1ccccc1` (stereo not drawn), with 2.74. As for `Cn1c2ccccc2c2cc(/C=C(\NC(=O)c3ccccc3)C(=O)NCC(=O)O)ccc21`, the B-score of Tl+ flux slope (higher = more flux/activation; lower = inhibition) was 0. Then `CC(CC(=O)N1CCN(c2ccccc2)CC1)c1ccccc1` (stereo not drawn), with -0.358; and `Fc1ccccc1/C=N/n1c(-c2cccnc2)n[nH]c1=S`, with -0.286. Take `CCOCC(=O)Nc1sc2c(c1C(=O)OCC)CCCC2`: the B-score of Tl+ flux slope (higher = more flux/activation; lower = inhibition) is 0.549. Then `NCCCCCC(=O)N/N=C/c1ccc2nccnc2c1`, with 1.4. To `O=C(CSc1nnc(-c2cccs2)n1Cc1ccccc1)N1CCc2ccccc2C1` belongs -5.7 (active). Take `O=S(=O)(Nc1n[nH]c(C(F)(F)F)n1)c1ccccc1`: the B-score of Tl+ flux slope (higher = more flux/activation; lower = inhibition) was -2.65. Then `CCCCn1c(=S)[nH]c2ncccc2c1=O`, with 49.5 (active); and `Cc1cc(Nc2ccc(N3CCOCC3)cc2)c2cccc(C)c2n1`, with -2.79. Then `C=CCC1(C#N)C(=S)NC(C)=C(C(=O)OCC)C1c1ccccc1` (stereo not drawn), with -0.00243.

For `CN1CCN(c2ncc3c(n2)CC(c2ccccc2F)CC3=O)CC1` (stereo not drawn), the B-score of Tl+ flux slope (higher = more flux/activation; lower = inhibition) was -1.12. Then `Cc1ccc(C(=O)N/C(=C\c2ccco2)C(=O)NC2CCS(=O)(=O)C2)cc1` (stereo not drawn), with -1.21. As to `CC(=O)Nc1nc2ccccc2n1Cc1ccc(C)cc1`, the B-score of Tl+ flux slope (higher = more flux/activation; lower = inhibition) is 0.76. Then `COc1cccc(N2C(=O)CC(N3CCc4ccccc4C3)C2=O)c1` (stereo not drawn), with 0.0221; and `O=C(c1ccc(=O)oc1)N1CCC(C(O)(c2ccccc2)c2ccccc2)CC1`, with -0.673.

`O=C(CS(=O)(=O)c1ccc(C(F)(F)F)cn1)NNC(=O)c1ccccc1`: the B-score of Tl+ flux slope (higher = more flux/activation; lower = inhibition) is -0.101. Turning to `c1ccc(Nc2n[nH]nc2-c2ccccc2)cc1`, the B-score of Tl+ flux slope (higher = more flux/activation; lower = inhibition) was -0.551. For the compound `CN(C)S(=O)(=O)c1ccc(C(=O)NCC(C)(C)N2CCOCC2)cc1`, the B-score of Tl+ flux slope (higher = more flux/activation; lower = inhibition) is -0.162. To `NC(=S)N/N=C/c1coc2cc(Cl)ccc2c1=O` belongs 1.23; to `Cc1ccccc1-c1nc(C#N)c(NCc2ccco2)o1`, -0.237; to `CCOc1ccc(NS(=O)(=O)c2ccc(C)c(C(N)=O)c2)cc1`, -0.277. Then `O=C(O)CS/C(=C\c1ccc(F)cc1)c1nc2ccccc2s1`, with -7.14 (active); and `S=c1[nH]nc(-c2cccs2)n1/N=C/c1cccs1`, with 8.64; and `O=C(NNC(=O)C1C2CCC(C2)C1C(=O)O)c1ccc(Cl)cc1` (stereo not drawn), with -1.3. Then `COc1ccc(-n2c(C)csc2=S)cc1`, with 0.0167; and `N=c1oc2ccccc2cc1C(=O)N/N=C/c1ccccc1`, with -3.75 (active). On to `COC(=O)c1cccc(NS(C)(=O)=O)c1`, for which the B-score of Tl+ flux slope (higher = more flux/activation; lower = inhibition) was 0.136. Then `NC(=O)C1(C(N)=O)OC1c1ccc(Cl)cc1Cl` (stereo not drawn), with 0.213.
